We go through 67 molecules from ChEMBL document CHEMBL4513216, “Probing the Open Global Health Chemical Diversity Library for Multistage-Active Starting Points for Next-Generation Antimalarials” (ACS Infect Dis, 2020).

The campaign covered roughly 69,000 compounds. About 8,600 (12%) showed an effect of 50% or more. This is one part of a sample in which strong results are shown more often than they occur.

The assay relates to Plasmodium berghei. As to the kind of experiment: Screen against P. berghei liver stage (PbLuc), transformed with Luciferase, at 10uM. The conditions noted are these: tested at 10 uM. Format: functional, HepG2.
Take `Cc1ccc(-n2nc(C)c3c2NC(=O)CC3c2cnc(N)s2)cc1` (configuration not stated): the INHIBITION was 62.6%.

For `CCn1cncc1C1CC(=O)Nc2c1c(C)nn2-c1ccc(C)cc1` (configuration not stated), the INHIBITION was found to be 42%.

In the case of `Cc1nn(-c2ccccc2)c2c1C(c1ccc(C(=O)O)cc1)CC(=O)N2` (configuration not stated), the INHIBITION is recorded as 32.7%.

Regarding `CCn1ncc(S(=O)(=O)N[C@@H]2CCC[C@@H](n3ccnc3)[C@@H]2O)c1C`, the INHIBITION is 28.7%.

Take `COCCCNc1cc(C)nn2cnnc12`: the INHIBITION is 3.35%.

`CC(C)C(C)(CNC(=O)OC(C)(C)C)NC(=O)c1cnccn1` (configuration not stated): the INHIBITION was determined as 0.705%.

`CCC(CC)(CNC(=O)OC(C)(C)C)NC(=O)c1cnccn1`: the INHIBITION came out at 67.4%.

Take `CC(C)CC(C)(CNC(=O)c1cnccn1)NC(=O)c1cnccn1` (configuration not stated): the INHIBITION is 25.4%.

In the case of `Cn1ccc(C(=O)N2CCCC2c2cc[nH]n2)n1` (configuration not stated), the INHIBITION worked out at 21.925%.

As to `Cc1nn(C)c(N2CCOCC2)c1CNC1CCN(C2CC2)CC1`, the INHIBITION is recorded as -21.7%.

`NC(=O)NC(=O)CNc1cccc(C(=O)c2ccccc2)c1`: the INHIBITION worked out at 0.0459%.

For `CCN1CCN(S(=O)(=O)c2cc(C)c(C)cc2Br)CC1`, the INHIBITION turned out to be 66.5%.

Take `CCN1CCN(S(=O)(=O)c2cc(C)c(Cl)cc2C)CC1`: the INHIBITION is reported as 49.7%.

As for `CCN1CCN(S(=O)(=O)c2cc(C)c(Cl)cc2Cl)CC1`, the INHIBITION came out at 43.5%.

As for `CCN1CCN(S(=O)(=O)c2ccc(Cc3cc(C)n[nH]c3=O)cc2)CC1`, the INHIBITION is 9.96%.

Turning to `CCN1CCN(S(=O)(=O)c2cc(Cl)c(Cl)cc2C)CC1`, the INHIBITION came to 61.8%.

With `CCN1CCN(S(=O)(=O)c2ncn(C)c2Cl)CC1`, the INHIBITION is given as -10.4%.

`CN(C)S(=O)(=O)c1ccc(CNC(=O)C2CC(=O)N(C(C)(C)C)C2)cc1` (configuration not stated): the INHIBITION is on record as -3.305%.

Consider `CN(C)C(=O)CN1CCC(c2nnc(Cn3cccn3)n2C2CC2)CC1`, for which the INHIBITION turned out to be 16.3%.

`CN1[C@H](CN2CCCC2)C[C@@H]2CN(C(=O)c3cnccn3)CC[C@@H]21`: the INHIBITION was determined as 18.6%.

Consider `Cc1nc(C2CCN(c3ccccc3)CC2)no1`, for which the INHIBITION is 32.8%.

Consider `Cc1noc(C2CCN(C(=O)c3ccc(C(F)(F)F)nc3)CC2)n1`, for which the INHIBITION is reported as -34.025%.

On to `Cc1noc(C2CCN(C(=O)c3ccc(NC4CC4)nc3)CC2)n1`, for which the INHIBITION is 59.7%.

With `Cc1noc(C2CCN(C(=O)c3ccc(N(C)C)nc3)CC2)n1`, the INHIBITION was found to be 6.92%.

With `CCCc1ccc2oc(C(=O)N3CCC(O)CC3)c(C)c2c1`, the INHIBITION is 2.7%.

As to `CSc1ccc(Cl)c(C(=O)N2CCCC(CNS(C)(=O)=O)C2)c1` (configuration not stated), the INHIBITION is recorded as 41.4%.

Regarding `COc1ccccc1OCC(=O)NS(=O)(=O)c1cccnc1`, the INHIBITION stood at 29.8%.

With `CCC(C)n1c(SCC(=O)N2CCOCC2)nc2cc(C)[nH]c2c1=O` (configuration not stated), the INHIBITION worked out at 57.3%.

For the molecule `CCn1c(SCC(=O)N2CCOCC2)nc2cc(C)[nH]c2c1=O`, the INHIBITION was found to be 2.69%.

For the molecule `Cc1cc2nc(SCC(=O)N3CCOCC3)n(C(C)C)c(=O)c2[nH]1`, the INHIBITION is reported as 47.4%.

In the case of `Cc1nc[nH]c1-c1nccn1CCN(C)S(C)(=O)=O`, the INHIBITION is 8.86%.

Consider `c1ccc(Cc2nnc(CN3CCCC3Cn3cccn3)o2)cc1` (configuration not stated), for which the INHIBITION was 24%.

`CC(CNC(=O)N(C)Cc1ccco1)N1CCc2sccc2C1` (configuration not stated): the INHIBITION was 11.4%.

Regarding `O=C(Cc1ccc2c(c1)OCCO2)NC1CCCCC1`, the INHIBITION is reported as -53.2%.

On to `N#Cc1ccnc(N2CCC(NCCN3CCCC3)CC2)c1`, for which the INHIBITION came out at 57.3%.

Take `CN1C(=O)C2(CCN(CC3CC3)CC2)c2ccccc21`: the INHIBITION worked out at 30.7%.

`CCN1CCOCC12CCN(c1cnccn1)CC2`: the INHIBITION is recorded as 32.1%.

Turning to `CN(Cc1ccccc1)CC(C)(C)NC(=O)c1ccc(C(N)=O)cn1`, the INHIBITION is listed as 52.2%.

On to `Cc1nnc(C[C@@H]2COC[C@H]3CN(C(=O)c4ccco4)C[C@@H]23)o1`, for which the INHIBITION is 2.4%.

On to `Cc1ncsc1C(=O)OCCN1CCCCCC1=O`, for which the INHIBITION is -60.9%.

Take `CC(NC(=O)CCn1cccn1)c1cccs1` (configuration not stated): the INHIBITION turned out to be 61.5%.

For `O=C1C[C@@H]2[C@H](CCN2Cc2ccco2)N1c1ccsc1`, the INHIBITION was 39.3%.

`CC(C)Nc1cccc(CC2CCN(C)C2)n1` (configuration not stated): the INHIBITION is -52.6%.

For the molecule `Cc1nc(CN2CC3(CCN(c4ncc(F)cn4)C3)CC2=O)cs1` (configuration not stated), the INHIBITION amounted to -30%.

Consider `c1ccc(-c2nccc(CNC3CCc4ncnn4C3)n2)cc1` (configuration not stated), for which the INHIBITION was 36.1%.

For the molecule `Cc1cccc(C2CCCN2Cc2nc(N)nc(N(C)C)n2)c1C` (configuration not stated), the INHIBITION was 35.2%.

Regarding `CS(=O)(=O)N1CCOCC2(CCN(C(=O)c3cnccn3)CC2)C1`, the INHIBITION is recorded as -6.23%.

On to `O=C(c1ccnnc1)N1CCC2(CC1)CC(N1CCOCC1)C2`, for which the INHIBITION is reported as 27.4%.

Regarding `Cc1cc(-c2nn(C)c(Cl)c2CN2Cc3ccccc3C(O)C2)no1` (configuration not stated), the INHIBITION amounted to 51.8%.

For `CCOc1cc(CNC(C)c2sccc2C)ccn1` (configuration not stated), the INHIBITION is given as 66.9%.

With `Cc1cccc(OCCCNC(=O)Cn2ccc(C)cc2=O)c1`, the INHIBITION stood at -12.9%.

Take `Cc1nn(C)cc1-c1cc(C(F)F)nc(NC2CCCCC2)n1`: the INHIBITION amounted to 26.9%.

With `COCc1nc(C(=O)N2CCCC(n3nc(C)nc3C)C2)cs1` (configuration not stated), the INHIBITION is 26.4%.

For the molecule `NC(=O)COc1ccc(CNCc2ccc(F)cc2)cc1`, the INHIBITION worked out at 9.52%.

`COc1cccc(CC2CN(C3CCN(C(C)=O)CC3)CCO2)c1` (configuration not stated): the INHIBITION is 1.81%.

For the molecule `CCCc1n[nH]c(=O)n1Cc1ccc(OC)cc1`, the INHIBITION is recorded as -32.6%.

Regarding `CN(CCC(=O)N1CCCC(Cc2cccnc2)C1)Cc1cccnc1` (configuration not stated), the INHIBITION is listed as 38.2%.

As to `Cn1ncc2c(N[C@H]3CCCC[C@@H]3O)nc(C(C)(C)C)nc21`, the INHIBITION came to 50.1%.

For the molecule `COC1CCN(C(=O)Cc2csc(-c3ccc(F)cc3)n2)CC1`, the INHIBITION stood at -7.35%.

With `Cc1cnn(CC2CCN(CC(O)c3ccccc3Cl)CC2)c1` (configuration not stated), the INHIBITION turned out to be 57.2%.

For the molecule `CCn1ccc(-c2nnc(SCC(=O)Nc3ccc(C)cc3)n2CC)n1`, the INHIBITION is 7.38%.

`CC(C)CN(C)Cc1c[nH]nc1-c1ccc(F)cc1F`: the INHIBITION turned out to be 11.9%.

Consider `CN(C)c1cc(CNC(=O)c2cccc(F)c2)ccn1`, for which the INHIBITION is 24%.

Consider `CCOc1cc2c(cc1CN1CCC3(CCCNC3=O)C1)CCC2` (configuration not stated), for which the INHIBITION was 41.2%.

In the case of `Cc1nn(C)c(C)c1C1CCCN1CC(=O)NCc1ccco1` (configuration not stated), the INHIBITION was 7.12%.

As for `CCn1c(Cn2cncn2)nnc1C1CCN(CCN)CC1`, the INHIBITION was found to be 43.8%.

On to `O=C1NCC(c2ccc(F)cc2)Cc2[nH]c(CCN3CCCC3)nc21` (configuration not stated), for which the INHIBITION stood at 43.9%.
